The nature of experiment [1]: qHTS assay to identify small molecule antagonists of the thyroid receptor (TR) signaling pathway - cell viability counter screen (AID 743064). Note: nearly all actives have a fitted effect of over 50% in size. Note: potency is the fitted concentration of half-maximal effect. A digest of the protocol:
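Fluorescence from CellTiter-Fluor, added after 23.5 h exposure at 37 °C, reported viability of GH3.TRE-Luc cells co-treated with compound and 1 nM T3. Measured in the same wells as the luciferase TR readout.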
For orientation: qHTS replaces the single test concentration by a dilution series.

The nature of experiment [2]: qHTS assay to identify small molecule antagonists of the thyroid receptor (TR) signaling pathway (AID 743065). Note: nearly all actives have a fitted effect of over 55% in size. Note: potency is the fitted concentration of half-maximal effect. A digest of the protocol:
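Antagonism measured as loss of luciferase signal in GH3 cells stably carrying a TRE-luciferase reporter, co-treated with compound and T3 (1 nM final) for 23.5 h at 37 C. Viability was read in the same well by CellTiter-Fluor.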

In experiment [3] the test system is thyroid hormone receptor (rat, GH3 cells). Nature of the experiment: qHTS assay to identify small molecule agonists of the thyroid receptor (TR) signaling pathway (AID 743066; calls by dose curve).
Experiment [4] addresses Estrogen receptor (Homo sapiens) (UniProt P03372). Kind of experiment: qHTS assay to identify small molecule antagonists of the estrogen receptor alpha (ER-alpha) signaling pathway (AID 743069; active = well fitted curve in the direction sought with a large enough effect in the signal ratio in the repeat runs, not every such curve was filed as active; inconclusive = weak or mixed curves, or effect the other way; inactive = no such curve, though single readings can be large or run the other way; the % refers to the signal ratio; note: potency is the fitted concentration of half-maximal effect). A digest of the protocol:
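ER-alpha-UAS-bla GripTite HEK293 line; 2% charcoal-stripped FBS overnight; plated, 4 hr 37C/5% CO2; cpd in DMSO + 17beta-estradiol, 18 hr 37C; LiveBLAzer B/G FRET substrate 2 hr RT; fluorescence intensity.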

Experiment [5] can be described thus: qHTS assay to identify small molecule antagonists of the estrogen receptor alpha (ER-alpha) signaling pathway - cell viability counter screen (AID 743074; calls by dose curve;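 note: HEK293 cells carrying ER-alpha-UAS-bla reporter stimulated with 17beta-estradiol; nearly all actives have a fitted effect of over 45% in size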).
For experiment [6], the target named is Estrogen receptor (Homo sapiens) (UniProt P03372). Nature of the experiment: qHTS assay to identify small molecule agonists of the estrogen receptor alpha (ER-alpha) signaling pathway (AID 743075; calls by dose curve;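 note: HEK293 GripTite cells with ER-alpha and UAS-driven beta-lactamase reporter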; note: potency is the fitted concentration of half-maximal effect).
The target is the same in experiment [7]. Nature of the experiment: qHTS assay to identify small molecule agonists of the estrogen receptor alpha (ER-alpha) signaling pathway using the BG1 cell line (AID 743079). Note: nearly all actives have a fitted effect of over 20% in size. Note: potency is the fitted concentration of half-maximal effect. Particulars: BG1Luc4E2 cells, ERE-luciferase agonist, 22 h; activation: at 70.3 µM (top of the series).
Experiment [8] in a line: qHTS assay to identify small molecule antagonists of the estrogen receptor alpha (ER-alpha) signaling pathway using the BG1 cell line (AID 743080; calls by dose curve;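 note: BG1 cells stimulated with 17beta-estradiol alongside compound; nearly all actives have a fitted effect of over 25% in size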). Put shortly: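 BG1-Luc-4E2 cells (endogenous full-length ER-alpha, 4xERE luciferase) hormone-starved 5 days in charcoal-stripped FBS, plated 4,000/well for 24 h, then compound plus 17beta-estradiol for 21.5 h at 37 C; ONE-Glo luminescence read.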

Experiment [9] is described as follows: qHTS assay to identify small molecule antagonists of the estrogen receptor alpha (ER-alpha) signaling pathway using the BG1 cell line - cell viability counter screen (AID 743081).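 Note: compound given together with 17beta-estradiol as the ER stimulus; nearly all actives have a fitted effect of over 45% in size.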
The target in the next experiment is Aromatase (Homo sapiens) (UniProt P11511). Nature of the experiment: qHTS assay to identify aromatase inhibitors (AID 743083). Note: nearly all actives have a fitted effect of over 55% in size.

The structures appear in SMILES notation. Activity calls are given as the source filed them. Unless noted, calls come from the whole dose curve; as a rule, active = well fitted curve in the direction sought with a large enough effect in the repeat runs; inconclusive = weak or mixed curves; inactive = no such curve, though single readings can be large; an effect the other way counts as inactive or inconclusive.

Estrogen receptor (Homo sapiens), sequence (P03372 whole entry, looked up): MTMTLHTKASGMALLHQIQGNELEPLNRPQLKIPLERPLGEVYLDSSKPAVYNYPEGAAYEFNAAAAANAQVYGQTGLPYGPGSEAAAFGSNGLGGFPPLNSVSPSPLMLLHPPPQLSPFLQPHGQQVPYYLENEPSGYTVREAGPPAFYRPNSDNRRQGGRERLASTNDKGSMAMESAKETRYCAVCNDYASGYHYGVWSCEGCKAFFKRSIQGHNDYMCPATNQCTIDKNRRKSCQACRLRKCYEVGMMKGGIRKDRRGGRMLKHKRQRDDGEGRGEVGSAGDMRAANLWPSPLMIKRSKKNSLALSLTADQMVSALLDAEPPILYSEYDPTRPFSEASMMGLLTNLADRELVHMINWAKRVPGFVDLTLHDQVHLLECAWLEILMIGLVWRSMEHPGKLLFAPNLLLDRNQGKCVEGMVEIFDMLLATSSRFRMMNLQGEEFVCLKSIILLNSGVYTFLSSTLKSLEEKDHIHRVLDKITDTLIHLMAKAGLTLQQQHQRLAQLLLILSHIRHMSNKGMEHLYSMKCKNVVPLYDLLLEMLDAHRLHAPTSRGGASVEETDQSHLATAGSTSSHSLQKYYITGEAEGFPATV
Aromatase (Homo sapiens), sequence (P11511 whole entry, looked up): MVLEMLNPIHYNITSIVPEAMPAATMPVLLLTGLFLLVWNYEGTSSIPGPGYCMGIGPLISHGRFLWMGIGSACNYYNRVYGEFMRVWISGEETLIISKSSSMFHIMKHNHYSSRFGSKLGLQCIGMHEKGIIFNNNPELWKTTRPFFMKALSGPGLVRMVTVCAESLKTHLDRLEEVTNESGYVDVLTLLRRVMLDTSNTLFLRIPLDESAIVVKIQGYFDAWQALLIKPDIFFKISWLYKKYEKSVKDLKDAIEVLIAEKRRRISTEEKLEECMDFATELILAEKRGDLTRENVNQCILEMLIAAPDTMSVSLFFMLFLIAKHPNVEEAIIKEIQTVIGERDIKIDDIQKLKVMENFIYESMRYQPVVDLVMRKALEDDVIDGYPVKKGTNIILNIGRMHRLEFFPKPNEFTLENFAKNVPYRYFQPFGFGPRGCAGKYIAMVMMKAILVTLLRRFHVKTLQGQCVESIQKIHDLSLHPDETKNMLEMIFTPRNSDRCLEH

For the molecule `Cn1nnnc1SCC1=C(C(=O)O)N2C(=O)[C@@H](NC(=O)[C@H](OC=O)c3ccccc3)[C@H]2SC1`, the Potency result in experiment [1], in experiment [2], in [3], in experiment [4], in [5] and in experiment [6] was “inactive” each time. For the same molecule, the Potency result (in experiment [7]; in experiment [8]; in experiment [9]; with Aromatase (Homo sapiens)) was “inactive” throughout.
In the case of `C[C@@](Cc1ccc(O)c(O)c1)(NN)C(=O)O`, the Potency entry in experiment [1], in [2], in [3], in experiment [4], in experiment [5] and in [6] was “inactive” throughout. The Potency entry (in experiment [8]; in experiment [9]; with Aromatase (Homo sapiens)) was “inactive” throughout.
For the molecule `CC#CCC(C)[C@H](O)/C=C/[C@@H]1[C@H]2C/C(=C/CCCC(=O)O)C[C@H]2C[C@H]1O` (stereo partly specified), the Potency entry in experiment [1], in experiment [2], in experiment [3], in experiment [4], in [5] and in [6] was “inactive” in each case. Besides, the Potency entry (in experiment [8]; in the experiment with Aromatase (Homo sapiens)) was “inactive” throughout. The Potency in experiment [7] is 29.8 µM (active).
For `CC(C)C(=O)OCC(=O)[C@@]12O[C@H](C3CCCCC3)O[C@@H]1C[C@H]1[C@@H]3CCC4=CC(=O)C=C[C@]4(C)[C@H]3[C@@H](O)C[C@@]12C`, the results for the Potency in experiment [1], in experiment [2] and in experiment [4] were 18.8 µM (active), 10.6 µM (active) and 21.3 µM [inconclusive] (active), respectively. Besides, the Potency result (in experiment [3]; in [5]; in experiment [6]; in experiment [9]; in the experiment with Aromatase (Homo sapiens)) was “inactive” throughout.
With `OC(CN1CCCCC1)c1cc(-c2ccccc2)on1` (stereo unspecified), the Potency entry in experiment [1], in experiment [2], in experiment [3], in experiment [4], in experiment [5] and in experiment [6] was “inactive” in each case. Also, the Potency entry (in experiment [9]; in the experiment with Aromatase (Homo sapiens)) was “inactive” throughout. For the same molecule, the Potency in experiment [7] was 23.7 µM (active).
Turning to `CC1(C)S[C@@H]2[C@H](NC(=O)C(C(=O)Oc3ccc4c(c3)CCC4)c3ccccc3)C(=O)N2[C@H]1C(=O)O` (stereo partly specified), the Potency entry in experiment [1], in experiment [2], in experiment [3], in experiment [4], in experiment [5] and in [6] was “inactive” each time. For the same molecule, the Potency result (in experiment [8]; in experiment [9]; with Aromatase (Homo sapiens)) was “inactive” throughout.
On to `NC(Cc1ccccc1)C(=O)O` (stereo unspecified), for which the Potency result in [1], in [2], in [3], in [4], in experiment [5] and in [6] was “inactive” throughout. Further, the Potency entry (in experiment [8]; in experiment [9]; in the experiment with Aromatase (Homo sapiens)) was “inactive” throughout.
As to `CC1CCC(NC(=O)N(CCCl)N=O)CC1` (stereo unspecified), the Potency entry in [1], in experiment [2], in experiment [3], in [4], in experiment [5] and in [6] was “inactive” each time. In addition, the Potency result (in experiment [9]; in the experiment with Aromatase (Homo sapiens)) was “inactive” in each case. Besides, the Potency in experiment [7] was 26.6 µM (active).
Turning to `NCCCC[C@H](NC(=O)[C@@H]1CCCN1C(=O)[C@@H]1CSSC[C@H](N)C(=O)N[C@@H](Cc2ccccc2)C(=O)N[C@@H](Cc2ccccc2)C(=O)N[C@@H](CCC(N)=O)C(=O)N[C@@H](CC(N)=O)C(=O)N1)C(=O)NCC(N)=O`, the Potency result in experiment [1], in [2], in experiment [3], in [4], in [5] and in [6] was “inactive” in each case. The Potency entry (in experiment [7]; in experiment [8]; with Aromatase (Homo sapiens)) was “inactive” throughout.
For `CCCC(CCC)C(N)=O`, the Potency entry in experiment [1], in [2], in experiment [3], in [4], in [5] and in experiment [6] was “inactive” throughout. Further, the Potency result (in [7]; in [8]; with Aromatase (Homo sapiens)) was “inactive” each time.
Turning to `COc1cc(C[C@@H]2NCCc3cc(O)c(O)cc32)cc(OC)c1OC`, the Potency result in [1], in [2], in experiment [3], in experiment [4], in experiment [5] and in experiment [6] was “inactive” each time. Besides, the Potency result (in experiment [7]; in [8]; with Aromatase (Homo sapiens)) was “inactive” each time.
On to `CCN(CC)CCOc1ccc2nc(N(C)C)sc2c1`, for which the Potency result in experiment [1], in [2], in [3], in experiment [4], in experiment [5] and in [6] was “inactive” each time. The Potency result (in experiment [9]; in the experiment with Aromatase (Homo sapiens)) was “inactive” each time. For the same molecule, in experiment [7], the Potency is 26.6 µM (active).
For `CCC(=O)NS(=O)(=O)c1ccc(-c2c(-c3ccccc3)noc2C)cc1`, the Potency entry in [1], in experiment [2], in experiment [3], in [4], in [5] and in [6] was “inactive” in each case. Also, the Potency entry (in [7]; in experiment [8]; with Aromatase (Homo sapiens)) was “inactive” in each case.
Regarding `CC(C)[C@@H]1CC[C@@H](C)C[C@H]1OC(=O)c1ccccc1O`, the Potency result in [1], in experiment [2], in experiment [3], in experiment [4], in experiment [5] and in [6] was “inactive” in each case. The Potency entry (in experiment [7]; in [8]; with Aromatase (Homo sapiens)) was “inactive” in each case.
For the molecule `CCC(C)(C)OC(=O)N[C@@H](Cc1c[nH]c2ccccc12)C(=O)N[C@@H](CCSC)C(=O)N[C@@H](CC(=O)O)C(=O)N[C@@H](Cc1ccccc1)C(N)=O`, the Potency result in experiment [1], in experiment [2], in experiment [3], in experiment [4], in experiment [5] and in experiment [6] was “inactive” in each case. In addition, the Potency entry (in [7]; in experiment [8]; with Aromatase (Homo sapiens)) was “inactive” in each case.
For `O=C(Nc1ccc(O)cc1)c1ccccc1O`, the Potency result in [1], in experiment [2], in experiment [3], in experiment [4], in experiment [5] and in [6] was “inactive” in each case. Also, the Potency entry (in experiment [9]; with Aromatase (Homo sapiens)) was “inactive” each time. Moreover, the Potency in experiment [7] is 13.3 µM (active).
As for `COc1ccc2cc([C@H](C)CO)ccc2c1`, the Potency result in [1], in [2], in [3], in experiment [4], in experiment [5] and in [6] was “inactive” in each case. For the same molecule, the Potency result (in experiment [9]; in the experiment with Aromatase (Homo sapiens)) was “inactive” in each case. The Potency in [7] is 33.5 µM (active).
Turning to `NC(=O)Oc1ccc(Cc2ccccc2)cc1`, the Potency result in experiment [1], in experiment [2], in experiment [3], in experiment [4], in experiment [5] and in [9] was “inactive” throughout. Further, in the experiment with Aromatase (Homo sapiens), the Potency entry is “inactive”. The Potency was 26.8 µM [activator] (active) in [6] and 21.1 µM (active) in [7].
Consider `CCCC(=O)O[C@]1(C(=O)COC(C)=O)CC[C@H]2[C@@H]3C[C@H](F)C4=CC(=O)C=C[C@]4(C)[C@@]3(F)[C@@H](O)C[C@@]21C`, for which the Potency result in experiment [1], in experiment [2], in [3], in experiment [4], in experiment [5] and in [6] was “inactive” in each case. For the same molecule, the Potency result (in experiment [7]; in [9]; with Aromatase (Homo sapiens)) was “inactive” each time.

These data come from PubChem BioAssay (Tox21).
